According to PubChem BioAssay (Tox21):
Results filed as inconclusive are left out. A number with no mark means an inactive call. Active and inactive are the calls of the source. The call rests on the fitted dose curve; in most records, active means well fitted activation curve with a large enough effect in the repeat runs; inconclusive means weak or mixed curves; inactive means flat fitted curve, though single readings scatter.

Test: A CellTox Green Cytotoxicity Assay to monitor cytotoxicity in HepG2 cells - 8 hour (AID 1224890); further: nearly all actives have a fitted effect of over 45% in size
Conditions: CellTox Green fluorescence; series mostly up to 76.8 µM; cytotoxicity increase: at the top concentration
Excerpt: National Center for Advancing Translational Sciences [NCATS]
NIH Chemical Genomics Center [NCGC]
U.S. Environmental Protection Agency [EPA]
National Institutes of Environmental Health Sciences [NIEHS]
National Toxicology Program [NTP]
Cell-based models are critical for drug discovery. Determining the natural cytotoxic effects resulting from test compounds is an essential research activity. A CellTox Green Cytotoxicity Assay to monitor cytotoxicity in real time of continues cell culture during 40 hours of the compound treatment was used to screen Tox21 10K library compounds in HepG2 cells. CellTox Green Cytotoxicity Assay is a nonlytic, homogeneous, biofluorescent method to measure cytotoxicity in cell culture after experimental manipulation. The assay system uses a proprietary asymmetric cyanine dye that is excluded from viable cells but preferentially stains the dead cell's DNA. […] Viable cells produce no appreciable increases in fluorescence. Therefore, the fluorescence signal produced by the binding interaction with dead cell DNA is proportional to cytotoxicity.
The mixture of HepG2 cell suspension and reagents were dispensed at 600cells/6 ul/well in 1536-well tissue culture treated black solid bottom plates using a Multidrop dispenser. After the assay plates were incubated at a 37 C/5% CO2 incubator for 5 hours, 23 nL of compounds dissolved in DMSO, positive and negative controls was transferred to the assay plate by a pintool work station. The plates were incubated at 37 C for 40 hours. The fluorescence intensity were measured at 0h, 8h, 16h, 24h, 32h and 40h time points using ViewLux plate reader during compound treatment.
On the % scale 0 is the no-effect control and ±100 the full control effect; potency means the concentration at half of the fitted maximal effect.

Which “cytotoxicity increase” value does the source give for `CC1(C)O[C@@H]2C[C@H]3[C@@H]4CCC5=CC(=O)CC[C@]5(C)[C@@]4(F)[C@@H](O)C[C@]3(C)[C@]2(C(=O)CCl)O1` here?
Its value is -9.15% [at 35.3 µM].

With `CCOc1ccc2nc(N)sc2c1` as the compound, how does the “cytotoxicity increase” value read?
The value was 0.769%.

For `CC(C)(C)c1cccc(O)c1`, which “cytotoxicity increase” value is on record?
The value was 8.03%.

Which “cytotoxicity increase” value does the source give for `CN1CCC[C@@H]1Cc1c[nH]c2ccc(CCS(=O)(=O)c3ccccc3)cc12` here?
The value was -15.1% [at 35.3 µM].

With `FC(F)(F)C(F)(F)C(F)(F)C(F)(F)C(F)(F)C(F)(F)C(F)(F)C(F)(F)Br` as the compound, how does the “cytotoxicity increase” value read?
The value was 3% [at 35.3 µM].

Which “cytotoxicity increase” value does the source give for `COc1ccc2nc(NC(=O)Nc3ccccc3)sc2c1` here?
Its value is 8.96% [at 35.3 µM].

Which cytotoxicity increase does the source give for `O=C(O)c1ccccc1Nc1cc(Cl)ccc1C(=O)O` here?
The cytotoxicity increase was 7.19% [at 15.8 µM].

With `CC1=CC(=O)CC(C)(C)C1=O` as the compound, how does the “cytotoxicity increase” value read?
Its value is 0.965%.

For `CCc1nnc(NS(=O)(=O)c2ccc(N)cc2)s1`, which “cytotoxicity increase” value is on record?
The value was -2.57% [at 35.3 µM].

With `Cc1ccc(C=O)s1` as the compound, how does the Potency read?
The Potency was 38.9 µM (active).

For `Cc1cc(NS(=O)(=O)c2ccc(N)cc2)nc(C)n1`, which “cytotoxicity increase” value is on record?
The value was -1.94% [at 35.3 µM].

For `C[C@]12C(=O)OC(=O)[C@H]1[C@H]1C=C[C@@H]2C1`, which “cytotoxicity increase” value is on record?
The value was 0.307%.

For `O=C1CCC(C2CCCCC2)CC1`, which Potency is on record?
Its Potency is 27.5 µM (active).

Which “cytotoxicity increase” value does the source give for `CC1CN(c2ccccc2)NC1=O` (stereo not given) here?
The value was -0.207%.

For `COc1ccc(Nc2ccc(OC)cc2)cc1`, which “cytotoxicity increase” value is on record?
Its value is 0.386%.

For `CCNCCO`, which “cytotoxicity increase” value is on record?
The value was 5.67%.

For `CCCc1c2oc(C(=O)O)cc(=O)c2cc2c(=O)cc(C(=O)O)n(CC)c12`, which “cytotoxicity increase” value is on record?
The value was 0.978% [at 35.3 µM].

With `CC/C=C\CCOC(=O)C(C)C` as the compound, how does the “cytotoxicity increase” value read?
The value was -3.67%.

Which “cytotoxicity increase” value does the source give for `CC(=O)N(CC(O)CN(C(C)=O)c1c(I)c(C(=O)NCC(O)CO)c(I)c(C(=O)NCC(O)CO)c1I)c1c(I)c(C(=O)NCC(O)CO)c(I)c(C(=O)NCC(O)CO)c1I` (stereo not given) here?
The value was -7.66% [at 35.3 µM].

Which “cytotoxicity increase” value does the source give for `O=C(CCCl)NCc1ccccc1` here?
Its value is 0.611% [at 35.3 µM].

Which “cytotoxicity increase” value does the source give for `CC(C)S` here?
The value was 1.86%.

For `CCOC(=O)C(Br)c1ccccc1` (stereo not given), which “cytotoxicity increase” value is on record?
Its value is 1.84%.

With `CN1CCN(c2c(F)cc3c(=O)c(C(=O)O)cn4c3c2SCC4)CC1` as the compound, how does the “cytotoxicity increase” value read?
The value was 3.84% [at 35.3 µM].

For `C=O`, which “cytotoxicity increase” value is on record?
The value was -8.5%.

With `CCCCCCCCOC(=O)CCCCCCCCC(=O)OCCCCCCCC` as the compound, how does the “cytotoxicity increase” value read?
Its value is -16.7%.

With `O=c1[nH]c(=O)n([C@H]2C[C@H](O)[C@@H](CO)O2)cc1C(F)(F)F` as the compound, how does the “cytotoxicity increase” value read?
The value was 0.993% [at 35.3 µM].

With `COc1cc2c(cc1N)oc1ccccc12` as the compound, how does the “cytotoxicity increase” value read?
Its value is -1.14%.

With `C[C@@H](N)C(=O)O` as the compound, how does the “cytotoxicity increase” value read?
Its value is 2.21% [at 35.3 µM].

Which “cytotoxicity increase” value does the source give for `CC(Oc1c(Cl)cccc1Cl)C1=NCCN1` (stereo not given) here?
The value was -3.54% [at 35.3 µM].

Which “cytotoxicity increase” value does the source give for `CC(C)(C)C1CCCCC1=O` (stereo not given) here?
Its value is 2.99%.

With `COC(=O)c1ccc2cc(C(=O)OC)ccc2c1` as the compound, how does the cytotoxicity increase read?
The cytotoxicity increase was -0.23% [at 15.8 µM].

Which “cytotoxicity increase” value does the source give for `Cc1ccc(C(C)C)cc1O` here?
Its value is 19.8%.

Which “cytotoxicity increase” value does the source give for `O=C1CCCCCCCCCCC(=O)OCCO1` here?
The value was 13.1%.

For `O=C(O[C@@H](C(=O)O)[C@@H](OC(=O)c1ccccc1)C(=O)O)c1ccccc1`, which “cytotoxicity increase” value is on record?
The value was 5.79%.

With `CC(C)NCC(O)COc1ccc(CCOCC2CC2)cc1` (stereo not given) as the compound, how does the “cytotoxicity increase” value read?
The value was 0.205% [at 35.3 µM].

For `CCN[C@H]1CN(CCCOC)S(=O)(=O)c2sc(S(N)(=O)=O)cc21`, which “cytotoxicity increase” value is on record?
The value was 8.59% [at 35.3 µM].

Which “cytotoxicity increase” value does the source give for `O=Cc1ccc(O)c(O)c1O` here?
The value was 20.1% [at 35.3 µM].

Which “cytotoxicity increase” value does the source give for `O=C1C=CC(=O)O1` here?
The value was -11.1%.

For `CCCCC(=O)O[C@]1(C(=O)CO)[C@H](C)C[C@H]2[C@@H]3CCC4=CC(=O)C=C[C@]4(C)[C@@]3(F)[C@@H](O)C[C@@]21C`, which “cytotoxicity increase” value is on record?
Its value is 8.56% [at 35.3 µM].

For `O=C(Cl)c1cccc([N+](=O)[O-])c1`, which “cytotoxicity increase” value is on record?
The value was 1.97%.
